Assay results from PubChem BioAssay AID1626 (SRMLSC, 2009).
Screen size: about 220,000 compounds; about 2,000 (0.91%) were called active. Not shown: some 2% with an inconclusive outcome. Not all results are given here. Measured potencies and affinities stand elsewhere. Unmarked numbers belong to inactive results. Cut-off read from the data, not from the text of the source: inconclusive = inhibition above about 80% without an active follow-up result; inactive = below that; test concentration not stated here.

Experiment: M. tuberculosis H37Rv growth inhibitors, H37Rv strain (AID 1626);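 note: bacteria incubated seven days before Alamar blue readout; 0% = bacteria only wells and 100% = bacteria with antibiotic wells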
Conditions: stronger effect = higher value, concentration not given here

SMILES	inhibition
CC1CCCCC1NC(=O)COC(=O)CNC(=O)c1cccc(F)c1 (configuration not stated)	-0.59%
CP(=O)(O)CN1CCCCC1	-1.04%
NS(=O)(=O)c1ccc(CCNC(=O)CSc2nc3ccccc3c(=O)n2CCN2CCOCC2)cc1	-2.17%
O=C(O)c1ccccc1C(=O)NCCc1c(C(=O)O)[nH]c2ccc(F)cc12	-5.11%
Cc1ccc(NC(=S)NCCc2ccc(F)cc2)c(C)c1	6.97%
O=C(N/N=C/c1ccccc1F)NC1CCCCC1	6.4%
CNC(=S)NNC(=O)c1noc(C)c1C(=O)N1CCN(C(c2ccccc2)c2ccccc2)CC1	4.63%
O=C(NNC(=O)c1ccc(F)cc1F)c1ccc2c(c1)OCO2	-6.81%
COc1cccc(-c2nnc(NC(C)=O)o2)c1	7.53%
COc1ccccc1C(=O)Nc1nnc(-c2ccc(F)cc2)o1	9.06%
O=C(Nc1nnc(-c2ccc(Cl)cc2)o1)Nc1ccccc1Cl	-6.02%
COc1cccc(-c2nnc(NC(=O)C(C)C)o2)c1	59.4%
COc1ccccc1C(=O)NNC(=O)c1ccc(Cl)cc1	0.09%
O=C(Nc1nnc(-c2ccncc2)o1)c1ccccc1F	1.42%
Cc1ccc(-c2csc3nc(-c4ccncc4)[nH]c(=O)c23)cc1	3.27%
Cc1cccc(N2CCN(C(=O)Cn3cccc3)CC2)c1C	3.88%
Cc1ccc(/C=N/N2CCN(Cc3ccccc3)CC2)s1	-23%
COc1ccc(C2=NOC(C)(c3nnc(-c4ccc(F)cc4)o3)C2)cc1 (configuration not stated)	-6.66%
Cc1ccc(CC2C(=O)N(c3ncccn3)C(=O)C2C)cc1 (configuration not stated)	-0.53%
Cc1cccc(CC2CC(=O)N(c3ncccn3)C2=O)c1 (configuration not stated)	-7.53%
CNc1ncc(Cc2ccccc2)s1	14.7%
O=C(CSc1nnnn1-c1ccccc1)Nc1ncc(Cc2ccccc2Cl)s1	0.66%
Cc1ccc(CC2CC(=O)N(c3ncccn3)C2=O)cc1 (configuration not stated)	-1.69%
N#CCC(=O)Nc1ncc(Cc2ccccc2Cl)s1	5.63%
Cc1ccc(Cc2cnc(N3C(=N)SC(c4ccccc4)C3=O)s2)cc1 (configuration not stated)	1.22%

SMILES	inhibition
Cc1cccc(Cc2cnc(NC(=O)c3ccc(C)o3)s2)c1	21.9%
CCCn1c(=S)[nH]c2cc(C(=O)N3CCc4ccccc4C3)ccc2c1=O	-2.54%
CC(C)(C)OC(=O)N1CC(O)CC1C(=O)OCC(=O)c1ccccc1 (configuration not stated)	-11.3%
CC(O)CNC(=O)Cc1cc(=O)[nH]c(=O)[nH]1 (configuration not stated)	-2.41%
Cc1ccc2cc(CCNC(=O)C(C)(C)C)c(=O)[nH]c2c1	4.44%
Cc1nn(C)cc1CN1CCC(CO)(CCOc2ccccc2)CC1	-0.32%
Cc1ccc(CNC(=O)C2CNc3cc(C)ccc3O2)cc1 (configuration not stated)	11.1%
CC(C)CN(CCCNC(=O)CN1C(=O)COc2ccc(S(=O)(=O)N3CCCC3)cc21)CC(C)C	-2.35%
CNC(=O)/C(C#N)=C\c1ccc(CNS(=O)(=O)c2ccccc2)o1	-2.69%
CSc1nc(C)c2c(n1)N(c1ccc(F)cc1)CC2	5.51%
COc1ccc(N2CCc3c(C)nc(SC)nc32)cc1	11%
CC(C)(C)OC(=O)NCCc1nnc(SCc2cccc(Cl)c2)o1	13.5%
Cc1nc2nc[nH]n2c(=O)c1C/C=C/c1ccccc1	-3.13%
Cc1nc2nc(N)nn2c(C)c1C/C=C/c1ccccc1	-9.36%
Cc1ccnc(NC(=O)CCC(=O)N(CC(=O)NCc2ccccc2)Cc2cccs2)c1	6.51%
Cc1cc2nccc(-c3ccncc3)n2n1	2.36%
N#CCC1c2ccccc2CCN1C(=O)Nc1cccc(C(F)(F)F)c1 (configuration not stated)	-1.17%
N#CCC1c2ccccc2CCN1C(=O)Nc1ccc(Cl)cc1 (configuration not stated)	-4.15%
C=CCN=C1SCC(=O)N1S(=O)(=O)c1ccccc1	6.81%
Cc1ccn2c(CNC(C)CCn3cccn3)c(C(=O)N3CCCCCC3)nc2c1 (configuration not stated)	-0.19%
Cc1nc(N2CCOCC2)c2oc3ccccc3c2n1	-2.79%
Cc1nc(N2CCC(C)CC2)c2oc3ccccc3c2n1	10%
COc1ccccc1N1CCN(c2ncnc3c2oc2ccccc23)CC1	-5.65%
Cc1nc(N2CCN(Cc3nc4ccccc4[nH]3)CC2)c2oc3ccccc3c2n1	-2.88%
CN(CC(=O)Nc1ccccn1)S(=O)(=O)c1ccc(Cl)cc1	-2.26%

SMILES	inhibition
CN(C)/C=C1\N=C(c2ccccc2)OC1=O	8.41%
CC(=O)Oc1ccc2c(=O)c(Oc3ccccc3)c(C)oc2c1OC(C)=O	-17.4%
COc1ccc(-c2[nH]ncc2CNC(C)Cc2cccc(C)n2)cc1F (configuration not stated)	0.91%
CCOc1ccc(CCN2C(=O)C(=O)N([C@H](CCCN(C)Cc3ccccc3)CNCc3ccccc3)C[C@@H]2C(C)C)cc1	-12.7%
O=C1NC[C@H](c2ccccc2)N(CCc2cccc(F)c2)C1=O	-4.05%
COc1ccc(CNC(=O)[C@@H]2CC=C[C@@H]3CCN(Cc4ccc(Cl)c(Cl)c4)C(=O)[C@@H]32)cc1	6.56%
Cc1ccc(CCN2CC(C(=O)NCCCN(C)Cc3ccccc3)CC2=O)cc1 (configuration not stated)	2.65%
Cc1cc(C)nc(NS(=O)(=O)c2ccc(NC(=O)c3ccco3)cc2)n1	3.55%
O=C(Nc1ccc(Cl)cc1)OCc1cn(-c2ccc(Cl)cc2)nn1	-0.6%
O=C(CCN1CCCCC1)N/N=C/c1c[nH]c2ccccc12	-4.97%
Cc1ccc(C)c(N(C(=O)CS(=O)CC(=O)Nc2ccc3c(c2)OCO3)C(C)C(=O)NC2CCCC2)c1 (configuration not stated)	-13.4%
CC1(C)CC(=O)C(C=Nc2ccc(O)cc2)=C(O)C1	1.61%
CC1(C)CC(=O)C(C=Nc2ccc(N)cc2)=C(O)C1	0.045%
COCCNC(=O)CSc1c2c(nc3ccc(Cl)cc13)CCCC2	0.54%
O=C(O)c1c2c(nc3ccc(Cl)cc13)CCC2	-3.42%
Oc1ccc(-n2cnnn2)cc1	-8.59%
Cc1cc(NCCN2CCOCC2)n2ncc(-c3ccccc3)c2n1	8.29%
CCc1nccn1-c1cc(C(C)(C)C)nc2c(-c3ccc(Cl)cc3)cnn12	3.22%
Cc1cc(-c2ccccc2)n2ncc(-c3ccccc3)c2n1	7.91%
Cc1nccn1-c1cc(C(C)(C)C)nc2c(-c3ccccc3)cnn12	2.7%
CC(=O)Nc1ccc(Nc2cc(C)nc3c(-c4ccccc4)cnn23)cc1	72.8%
Cc1cc(N)n2ncc(-c3ccccc3)c2n1	8.61%
O=C(COc1ccccc1)N1c2ccccc2Sc2ccccc21	-4.38%
O=C(O)c1ccccc1SCC(=O)N1CCOCC1	7.09%
CCOc1cccc2sc(Cl)nc12	-8.06%

SMILES	inhibition
C=CCN=C(SCC(=O)c1ccc(Cl)cc1)c1c(O)n(C)c(=O)n(C)c1=O	1.31%
CN=C(SCc1cc2c(cc1Cl)OCO2)c1c(O)n(C)c(=O)n(C)c1=O	-0.46%
CSC(=Nc1ccccc1)c1c(O)n(C)c(=O)n(C)c1=O	-1.82%
CN=C(SCc1ccccc1)c1c(O)n(C)c(=O)n(C)c1=O	-0.87%
CCNC(=O)CC1S/C(=N/N=C(\C)c2ccccc2)NC1=O (configuration not stated)	2.78%
O=C(CNC(=O)c1cccs1)c1ccc(F)cc1	4.53%
CCN(CC)S(=O)(=O)c1ccc(C(=O)OCC(=O)Nc2sc3c(c2C#N)CCCCC3)cc1	6.83%
COc1ccc(-c2ccc(OC)cc2)cc1	-6.18%
COc1ccc(-c2cc(-c3ccccc3)[n+](C)c(-c3ccccc3)c2)cc1	2.49%
CCC(=O)Nc1cccc(C(=O)/C=C/c2cccs2)c1	31.2%
CCC(=O)Nc1cccc(C(=O)c2ccccc2)c1	25.8%
CC(=O)Nc1cccc(C(=O)/C=C/c2ccc(F)cc2)c1	16.5%
CC(=O)Nc1cccc(C(=O)/C=C/c2ccc(N(C)C)cc2)c1	8.2%
CC(=O)Nc1cccc(C(=O)/C=C/c2ccc(/C=C/C(=O)c3cccc(NC(C)=O)c3)cc2)c1	2.15%
CC(=O)Nc1cccc(C(=O)/C=C/c2ccc[nH]2)c1	-13.8%
CC(C)CN1C(=O)C(NC(=O)C2CC2)(C(F)(F)F)C2=C1CC(C)(C)CC2=O (configuration not stated)	-4.55%
COc1ccc(-n2c(SCC(=O)N/N=C/c3ccccc3OCC(=O)O)nc3ccccc3c2=O)cc1	-3.87%
COc1ccc(-c2cc(C(=O)OCC(=O)N(C)C)c3ccccc3n2)cc1	-8.2%
N#CCCN/N=C(\Cc1nc2ccccc2[nH]1)c1ccccc1	-0.45%
COc1cc(C(C)=O)ccc1COc1ccc(C(=O)OCC(=O)NC2CCS(=O)(=O)C2)cc1OC (configuration not stated)	1.52%
O=C(O)CCn1cc(/C=C\C(=O)c2ccc(Cl)cc2)c(-c2cccc(Br)c2)n1	-1.2%
CCN(CC)CCCNc1cc(C)nc2cc(-c3cccs3)nn12	-2.4%
